From PubChem
Pf growth 96h: P. falciparum growth inhibition at 96 hour, primary screen for plastid delayed-death inhibitors. P. falciparum luciferase reporter growth, 96 h. Potency, µM (highest dose often 28.7 µM), without a hit: at the top dose activity change, negative = inhibition, actives largely listed as inhibitors. 320,000 tested, 6.9% active. AID 504834; also: potency is read from the fitted curve at half-maximal effect; % is scaled to controls: 0 for no effect and ±100 for the full control effect
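Readout is luminescence from an integrated firefly luciferase in P. falciparum. Red cells, 2% hematocrit and 0.05% parasitemia final, were cultured with compound through two parasite generations (96 hours) at 37 C, 5% CO2.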
Sm TGR inh: S. mansoni TGR enzyme inhibition; Q962Y6; purified TGR, DTNB reduction, TNB absorbance 405 nm; Potency, µM (doses to about 114 µM), inactives show top-dose activity change, negative = inhibition, hits mostly inhibitors; 360,000 tested, 3% active; AID 485364; also: potency is read from the fitted curve at half-maximal effect; % is scaled to controls: 0 for no effect and ±100 for the full control effect; nearly all actives have a fitted effect of over 60% in size
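TGR 20 nM + NADPH 100 uM (dispensed conc.), cpd preinc 15 min RT; start with NADPH (500 uM addition) then DTNB (15 mM addition). Kinetic TNB absorbance, 405 nm filter. Four-parameter Hill fit across titration.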
SARS PLP yeast: SARS-CoV PLP inhibition in yeast; S. cerevisiae expressing SARS-CoV PLpro, growth rescue; AID 485353; 330,000 tested, 0.19% active; Potency, µM (top dose mostly 32.9 µM), without a hit: at the highest dose activity, positive = growth rescue, most hits filed as activators; calls by dose curve; also: potency is read from the fitted curve at half-maximal effect; 0% is about no effect; nearly all actives have a fitted effect of over 55% in size
Pf growth 48h: P. falciparum growth inhibition at 48 hours (one generation) | 310,000 tested, 5.9% active | Potency, µM (titrated, usually from 28.7 µM), for inactives: at the top dose activity change, negative = inhibition, hits mostly inhibitors | P. falciparum luciferase growth in erythrocytes, 48 h; also: potency is read from the fitted curve at half-maximal effect; % is scaled to controls: 0 for no effect and ±100 for the full control effect
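A one-generation exposure of luciferase-tagged malaria parasites in RPMI 1640/Albumax erythrocyte culture, 37 C and 5% CO2. Inhibition is inferred from decreased luminescence after adding detection reagent.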
HCV inhibitor: inhibitors of hepatitis C virus infection; 340,000 tested, 3.4% active; Huh7.5.1 HCVcc-Cre infection, luciferase reporter, 44 h; Potency, µM (doses to about 41.8 µM), without a hit: at the top dose activity change, negative = inhibition, most hits filed as inhibitors; also: potency is read from the fitted curve at half-maximal effect; % is scaled to controls: 0 for no effect and ±100 for the full control effect
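After 44 h co-culture of compound, cells and HCVcc-Cre (~0.5 moi), substrate is added for 15 min at room temperature and luciferase measured over 15 sec. Cells were seeded at 1,000/well and pre-cultured 4 h.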
HCMV antiviral: human cytomegalovirus inhibition. HFF cells, HCMV-luciferase reporter, 72 h; stronger effect = lower value. activity change, negative = inhibition, % at 57.5 µM. 410,000 tested, 4.5% active. AID 1259415; in the data active = activity change below about -60%; inconclusive = no clear call, values can overlap the other calls; inactive = above about -39%; also: % is scaled to controls: 0 for no effect and ±100 for the full control effect
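After 16 h attachment at 37C, HFF cells received test compound and HCMV-luciferase (1 PFU/cell); reporter luminescence read 72 h later, data normalized against buffer-only and known inhibitor Salinomycin.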
* = called active by the depositor; [ ] = another dose, or the depositor's remark. Shown are actives, neighbours in structure and some others; about 15% of the full set was active somewhere. Unless noted, calls follow the shape of the dose curve; as a rule, active = well fitted curve in the direction sought with a large enough effect; inconclusive = small, poorly fitted or top-dose-only effect, or another doubt; inactive = no such curve, though single readings can be large; an effect the other way counts as inactive or inconclusive.

For COc1ccccc1NC(=S)NC(=O)/C=C/c1ccco1 the results were Pf growth 96h 40%, Sm TGR inh 18µM*, SARS PLP yeast 17%, Pf growth 48h 3%, HCV inhibitor -23% and HCMV antiviral -17.
Screening COc1ccc(-c2cc3ccc(O)c(CN4CCCC(C)C4)c3oc2=O)cc1OC (configuration not stated) returned Sm TGR inh 1% and HCMV antiviral 28.
Screening CCC(C)CNC(=O)c1cccc(OC2CCN(CC(C)(C)C)CC2)c1 (configuration not stated) returned HCV inhibitor inconclusive and HCMV antiviral 5.
CN1CCC(OC(c2ccccc2)c2ccccc2)CC1 was read as Pf growth 96h inconclusive, Sm TGR inh -6%, SARS PLP yeast -1%, Pf growth 48h -17%, HCV inhibitor -27% and HCMV antiviral 17.
Screening CCCOc1ccc(-c2cccc(NS(=O)(=O)c3ccc(CC)cc3)c2)nn1 returned Sm TGR inh 6% and HCMV antiviral -22.
CC(=O)[C@H]1[C@H]([C@H](O)[C@H](O)CO)O[C@](O)(C(=O)O)C[C@@H]1O was read as Pf growth 96h 22%, Sm TGR inh 13µM*, SARS PLP yeast 6%, Pf growth 48h -9%, HCV inhibitor 14% and HCMV antiviral 20.
O=C(NC1CCCCC1)N1CCCC(c2nc3ccccc3[nH]2)C1 (configuration not stated) was read as Pf growth 96h 1.5µM*, Sm TGR inh -30%, SARS PLP yeast 2%, Pf growth 48h -15%, HCV inhibitor inconclusive and HCMV antiviral 4.
For NS(=O)(=O)c1ccc(N/N=C/c2ccc(C(=O)O)cc2)c([N+](=O)[O-])c1 the results were Pf growth 96h 0%, Sm TGR inh -1%, SARS PLP yeast 0%, Pf growth 48h -1%, HCV inhibitor 10% and HCMV antiviral -25.
CC(C)(C)c1ccc(O)c(N)c1 was read as Pf growth 96h 13µM*, Sm TGR inh -13%, SARS PLP yeast -1% and Pf growth 48h inconclusive.
Screening Cc1cc(-c2onc3ccc(Cl)cc23)ccc1O returned Pf growth 96h 15%, Sm TGR inh 40µM*, SARS PLP yeast -3%, Pf growth 48h -11%, HCV inhibitor inconclusive and HCMV antiviral 97.
`CCc1nc2ccc(C(=O)NCCOc3ccc(OC)cc3)cn2c1N(CCC(C)C)CCN(C)C` gave HCMV antiviral -20.
Screening Cc1ccc(CCNC(=O)C2CCN(S(=O)(=O)c3ccc4c(c3)NC(=O)C(C)S4)CC2)cc1 (configuration not stated) returned Pf growth 96h inconclusive, Sm TGR inh -16%, SARS PLP yeast -1%, Pf growth 48h inconclusive, HCV inhibitor 6.3µM* and HCMV antiviral inconclusive.
`COc1ccc(C(NC(=O)/C=C/c2ccco2)c2ccc(OC)cc2)cc1` gave Pf growth 96h 2.3µM*, Sm TGR inh 10µM*, SARS PLP yeast 2%, Pf growth 48h 10µM*, HCV inhibitor -8% and HCMV antiviral -3.
`Cc1noc(C)c1COC(=O)c1cc2c3ccccc3n(C)c2s1` gave Pf growth 96h inconclusive, Sm TGR inh inconclusive, SARS PLP yeast inconclusive, Pf growth 48h inconclusive, HCV inhibitor 11µM* and HCMV antiviral 17.
For Cc1ccc(C)c(OCC(O)CN2C(C)CCCC2C)c1 (configuration not stated) the results were Sm TGR inh 1%, SARS PLP yeast 4%, Pf growth 48h inconclusive, HCV inhibitor 13µM* and HCMV antiviral 5.
`COc1ccc(Cl)c2sc(N(CCN(C)C)C(=O)C3=COCCO3)nc12` gave HCV inhibitor 10% and HCMV antiviral -22.
CCOC(=O)N1CCC(NS(=O)(=O)c2ccc(C)cc2)CC1 was read as Pf growth 96h inconclusive, Sm TGR inh 14%, SARS PLP yeast 0%, Pf growth 48h 8%, HCV inhibitor -15% and HCMV antiviral inconclusive.
`CCOC(=O)CC1C(=O)NCCN1C(=O)c1cc2c(=O)n3cccc(C)c3nc2s1` (configuration not stated) gave Pf growth 96h inconclusive, Sm TGR inh 35µM*, SARS PLP yeast -3%, HCV inhibitor 12% and HCMV antiviral 72.
Screening COc1cc(-c2c(-c3cccc(C)c3)oc3ccccc23)cc(OC)c1OC returned Pf growth 96h 9.3µM*, Sm TGR inh -4%, SARS PLP yeast 1%, Pf growth 48h inconclusive, HCV inhibitor inconclusive and HCMV antiviral -26.
`Fc1cccc(-c2nc(-c3ccncc3)no2)c1` gave Sm TGR inh 10% and HCMV antiviral 31.
For O=C(CCCCn1c(=O)c2ccccc2n(CC(=O)Nc2cccc(F)c2)c1=O)NCCc1ccccc1 the results were Sm TGR inh -5% and HCMV antiviral -4.
COc1cc(-c2nc(S(=O)(=O)c3ccc(C)cc3)c(N(C)C)o2)cc(OC)c1OC was read as Pf growth 96h 0%, Sm TGR inh 18µM*, SARS PLP yeast 1%, Pf growth 48h -16%, HCV inhibitor inconclusive and HCMV antiviral 86.
For Cc1cccc(NC(=O)C(C)Oc2ccc(C)nc2[N+](=O)[O-])c1 (configuration not stated) the results were SARS PLP yeast -2%, HCV inhibitor -4% and HCMV antiviral -3.
Screening CC(C)CCNC(=O)CCc1nnc(COc2ccccc2)o1 returned Pf growth 96h inconclusive, Sm TGR inh 4%, SARS PLP yeast 0%, Pf growth 48h -4%, HCV inhibitor 16% and HCMV antiviral -5.
`COc1cccc(C2CCCN2Cc2nc(-c3sccc3C)oc2C)c1` (configuration not stated) gave Pf growth 96h -11%, Sm TGR inh inconclusive, SARS PLP yeast -2%, Pf growth 48h inconclusive, HCV inhibitor -17% and HCMV antiviral -18.
`Cc1ccccc1Nc1nc(Nc2ccccc2C)nc(SC2=NCCS2)n1` gave Sm TGR inh -1%, SARS PLP yeast inconclusive, Pf growth 48h 10µM*, HCV inhibitor inconclusive and HCMV antiviral inconclusive.
For COc1ccc(-c2[nH]ncc2[C@@H]2C[C@H]3CN(Cc4ccccc4C)C(=O)[C@]34CCCN24)cc1 the results were Pf growth 96h 6%, Sm TGR inh -1%[57.1 µM], SARS PLP yeast 0%, Pf growth 48h 3.3µM*, HCV inhibitor inconclusive and HCMV antiviral -71*.
For COc1ccc(Br)cc1CNC(=O)CN1C(=O)c2cccnc2Oc2ccc(C)cc21 the results were Sm TGR inh -3% and HCMV antiviral active.
